Sfp inh = qHTS Assay for Inhibitors of Bacillus subtilis Sfp phosphopantetheinyl transferase (PPTase); Biochemical Sfp PPTase activity, qHTS; Potency, µM, inactives show largest response in the series, negative = inhibition, actives largely listed as inhibitors; actives 3.5% (n = 310,000); AID 1490, 2009;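 also: the enzyme is Sfp with the accession as filed and its product quenches rhodamine fluorescence; potency is read from the fitted curve at half-maximal effect; 0% = enzyme reaction without inhibitor and -100% = no enzyme wells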
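Reaction rates are the 30-min fluorescence difference (ex 525, em 598 nm) in wells containing 15 nM Sfp, 5 uM rhodamine-CoA and 12.5 uM BHQ-2-YbbR at pH 7.6 with 10 mM MgCl2.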
VDR inhibitor = Inhibitors of the vitamin D receptor (VDR): qHTS; Vitamin D3 receptor (Homo sapiens), P11473; VDR-SRC2-3 peptide fluorescence polarization, 2 h; Potency, µM, without a hit: max response, negative = inhibition, hits mostly inhibitors; actives 0.93% (n = 400,000); AID 504847, 2011; also: potency is read from the fitted curve at half-maximal effect
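Signal is fluorescence polarization, reporting how far test compounds block the interaction of VDR with the SRC2-3 coregulator peptide after a 2 h room-temperature incubation.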
MmCpn inh = Inhibitors of TCP-1 ring complex (TRiC) of Methanococcus maripaludis (MmCpn): qHTS; purified Mm-Cpn ATPase, ADP Transcreener TR-FRET; Potency, µM (titrated, usually from 76.9 µM), without a hit: at the top dose activity, negative = inhibition, hits mostly inhibitors; Chaperonin Mm-Cpn (Methanococcus maripaludis); actives 0.031% (n = 330,000); also: potency is read from the fitted curve at half-maximal effect; nearly all actives have a fitted effect of over 80% in size
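ATP (10 uM final) was added to archaeal chaperonin (25 nM final) after 10 min exposure to test compound at 37°C; after 30 min further incubation, ADP was detected by competitive TR-FRET.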
PLK1 PBD inh = qHTS for Inhibitors of PLK1-PDB (polo-like kinase 1 - polo-box domain): Primary Screen | Plk1 PBD binding of FITC phosphopeptide, fluorescence polarization | Potency, µM, for the others: max response, negative = inhibition, actives largely listed as inhibitors | actives 2.8% (n = 360,000) | AID 720504, 2013; also: potency is read from the fitted curve at half-maximal effect; series mostly up to about 57 µM; nearly all actives have a fitted effect of over 65% in size
CCT modulator = High-Throughput Screening for Modulators of Cytosolic Chaperonin Activity | purified chaperonin ATPase assay, HTRF ADP detection, 30 min | activity change, % (no concentration beside the values), hits read low | actives 0.3% (n = 360,000); in the data active = activity change below about -30%
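Nucleotide hydrolysis assay: TRiC at 20–40 nM final (set by batch activity) with 10 uM ATP, 30 min at 37 °C, in presence of 76 uM compound. Detection by competitive ADP HTRF, 30 min ambient.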
G9a inh = qHTS Assay for Inhibitors of Histone Lysine Methyltransferase G9a; G9a H3K9 monomethylation, AlphaScreen, 2 h; AID 504332, 2011; Potency, µM (highest dose often 102 µM), for the others: top-dose activity, negative = inhibition, actives largely listed as inhibitors; Histone-lysine N-methyltransferase EHMT2 (Homo sapiens), Q96KQ7; actives 8.8% (n = 350,000); also: potency is read from the fitted curve at half-maximal effect; nearly all actives have a fitted effect of over 75% in size
Target sequence (Q96KQ7 913-1193 limits assumed): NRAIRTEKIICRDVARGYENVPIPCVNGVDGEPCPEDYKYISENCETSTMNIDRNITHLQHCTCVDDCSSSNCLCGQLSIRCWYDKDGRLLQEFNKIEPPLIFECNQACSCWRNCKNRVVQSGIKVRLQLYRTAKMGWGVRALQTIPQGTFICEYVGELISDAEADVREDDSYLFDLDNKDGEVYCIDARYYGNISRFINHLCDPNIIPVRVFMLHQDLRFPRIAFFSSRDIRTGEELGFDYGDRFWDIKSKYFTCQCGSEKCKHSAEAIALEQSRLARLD
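Chemiluminescent proximity detection of H3K9 monomethylation, read after 10 min bead incubation in the dark. Reaction: 20 nM G9a, 500 nM biotin-H3K9 peptide, 20 uM SAM cofactor, 2 h, room temperature, following 15 min enzyme-compound preincubation.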
* marks the source's active call; other numbers are inactive results; [ ] = dose if it differs, or a comment. An excerpt weighted towards active compounds, which were near 10% of everything screened. Unless noted, calls follow the shape of the dose curve; as a rule, active = well fitted curve in the direction sought with a large enough effect; inconclusive = small, poorly fitted or top-dose-only effect, or another doubt; inactive = no such curve, though single readings can be large; an effect the other way counts as inactive or inconclusive. Unless noted, % is scaled to controls: 0 for no effect and ±100 for the full control effect.

CC(=O)c1cccc(OCC(O)CNCC2COc3ccccc3O2)c1 (stereo not given) was read as Sfp inh inconclusive, VDR inhibitor -3%, MmCpn inh 3%, PLK1 PBD inh 3%, CCT modulator -1 and G9a inh 26%[0.501 µM].
Screening CSc1nncc(/C(C)=N\Nc2ccccc2C)n1 returned Sfp inh 1%, VDR inhibitor -16%, MmCpn inh 1%, PLK1 PBD inh -5%, CCT modulator 1 and G9a inh 2.5µM*.
COc1ccc(NC(=O)CCn2cccn2)cc1OC was read as VDR inhibitor 6% and G9a inh 9%[59 µM].
NC(=O)CC(NC(=O)c1ccccc1)c1ccc(N2CCc3ccccc3C2)c([N+](=O)[O-])c1 (stereo not given) was read as Sfp inh -6%, VDR inhibitor 7%, MmCpn inh 1%, PLK1 PBD inh -19% and CCT modulator 1.
For COc1ccc(CC(=O)N/N=C/c2cccn2-c2ccc([N+](=O)[O-])cc2)cc1OC the results were Sfp inh 56µM*, VDR inhibitor 11%, MmCpn inh 3%, PLK1 PBD inh -9%, CCT modulator -1 and G9a inh inconclusive.
For S=C(Nc1ccccc1)Nc1nc2ccccc2n1CCOc1ccc(Br)cc1 the results were Sfp inh -28%, VDR inhibitor -19%, MmCpn inh -26%, PLK1 PBD inh -8%, CCT modulator -1 and G9a inh inconclusive.
`O=C(N/N=C/c1ccc(O)cc1O)c1ccc(CN2C(=O)c3cccc4cccc2c34)cc1` gave Sfp inh 21%, VDR inhibitor 5%, MmCpn inh -2%, PLK1 PBD inh -1%, CCT modulator 1 and G9a inh 79µM*.
Cc1ccc(S(=O)(=O)NCC(=O)NCC(=O)OCc2c(F)cccc2Cl)cc1 was read as Sfp inh inconclusive, VDR inhibitor 20%, MmCpn inh -12%, PLK1 PBD inh -12%, CCT modulator -1 and G9a inh 8.9µM*.
CC1CN(c2nnc(NC(=O)c3ccccc3)s2)CC(C)O1 (stereo not given) was read as Sfp inh -16%, VDR inhibitor 1%, MmCpn inh -2%, PLK1 PBD inh -3%, CCT modulator -3 and G9a inh 56µM*.
Cc1ccc(/C=N/n2cnc3sc4c(c3c2=O)CCCC4)o1 was read as Sfp inh -5%, VDR inhibitor -5%, MmCpn inh 0%, PLK1 PBD inh -15%, CCT modulator -3 and G9a inh -4%[59 µM].
For COc1ccccc1C(c1nnnn1Cc1ccccc1)N1CCN(c2nc3ccccc3s2)CC1 (stereo not given) the results were Sfp inh 5%, VDR inhibitor -4%, MmCpn inh -1%, PLK1 PBD inh -1%, CCT modulator -3 and G9a inh 35µM*.
For N#C/C(=C/c1ccc(O)c(O)c1)C(=O)NCc1ccc(Cl)cc1 the results were Sfp inh -11%, VDR inhibitor -8%, MmCpn inh 1%, PLK1 PBD inh -11%, CCT modulator -3 and G9a inh 11µM*.
COc1cc(NC(=O)C2C3C=CC(C3)C2C(=O)O)c(OC)cc1Cl (stereo not given) was read as Sfp inh -28%, VDR inhibitor 11%, MmCpn inh 0%, PLK1 PBD inh -7%, CCT modulator 0 and G9a inh 11µM*.
Screening CN(C)c1ccc(C(=C2C=CC(=[N+](C)C)C=C2)c2ccccc2)cc1 returned Sfp inh 50µM*, VDR inhibitor inconclusive and G9a inh 11µM*.
For Cc1ccc(C(=O)COC(=O)c2cc(-c3ccccc3)nc3ccccc23)cc1C the results were VDR inhibitor -3% and G9a inh 33%[59 µM].
For CCC(Sc1nc2n[nH]c(C)c2c(=N)n1-c1ccc(Br)cc1)C(=O)N(CC)CC (stereo not given) the results were VDR inhibitor 10% and G9a inh 15%[59 µM].
Cc1cc(C)c(C#N)c(SCCN2CCCCC2)n1 was read as Sfp inh 19%, VDR inhibitor 9%, MmCpn inh 1%, PLK1 PBD inh -9%, CCT modulator 2 and G9a inh inconclusive.
Screening C#C[C@]1(O)CC[C@@H]2[C@H]3CCC4=CCCC[C@@H]4[C@@H]3CC[C@@]21C returned Sfp inh 13%, VDR inhibitor -1% and G9a inh 20%[21.5 µM].
O=C(NCCc1ccc(Cl)cc1)Nc1ccc(Cl)cc1 was read as Sfp inh 5%, VDR inhibitor -6%, MmCpn inh 1%, PLK1 PBD inh -6% and CCT modulator 3.
CCCCOc1ccc(-c2n[nH]c(=S)n2Cc2ccccc2)cc1 was read as Sfp inh 1%, VDR inhibitor 3%, MmCpn inh -20%, PLK1 PBD inh -7%, CCT modulator -21 and G9a inh 20µM*.
COCCNC(=S)Nc1cc(OC)c(OC)cc1C#N was read as Sfp inh 79µM*, VDR inhibitor -12%, MmCpn inh -3%, PLK1 PBD inh -11%, CCT modulator -2 and G9a inh -119%[59 µM].
Cc1nc2nc(-c3ccco3)[nH]n2c(=O)c1Cc1ccccc1 was read as Sfp inh -3%, VDR inhibitor 7%, MmCpn inh -3%, PLK1 PBD inh -12%, CCT modulator 2 and G9a inh -18%[12.7 µM].
Screening O=[N+]([O-])c1cc(-c2ccc(/C=N/n3cnnc3)o2)ccc1Cl returned Sfp inh -7%, VDR inhibitor 4%, MmCpn inh -2%, PLK1 PBD inh 3% and CCT modulator -1.
CC(C)COc1ccc(C(=O)OCCN2CCCCC2)cc1 was read as Sfp inh 6%, VDR inhibitor 6%, MmCpn inh -10%, PLK1 PBD inh -6%, CCT modulator -1 and G9a inh 19%[2.33 µM].
Screening Cc1nc2ncccn2c1-c1csc(Nc2ccc(O)cc2)n1 returned Sfp inh inconclusive, VDR inhibitor -2%, MmCpn inh -8%, PLK1 PBD inh -6%, CCT modulator -1 and G9a inh 11µM*.
Screening COc1ccccc1N1CCN(c2ncnc3c2cnn3-c2ccc(C)cc2)CC1 returned VDR inhibitor 11% and G9a inh 9%[59 µM].
C=CCN1C(=O)/C(=C\C=C2\N(C)c3ccccc3C2(C)C)SC1=S was read as Sfp inh -16%, VDR inhibitor 17%, MmCpn inh 1%, PLK1 PBD inh inconclusive, CCT modulator 2 and G9a inh 16µM*.

Source: PubChem (National Center for Advancing Translational Sciences (NCATS))
